Source: PubChem BioAssay (Tox21)
Records with an inconclusive call do not appear. Unmarked numbers belong to inactive results. Activity calls are given as the source filed them. Calls come from the whole dose curve.

test system: not listed separately; experiment: qHTS assay to identify small molecule antagonists of the estrogen receptor alpha (ER-alpha) signaling pathway - cell viability counter screen (AID 743074); conditions: ERalpha-bla HEK293 viability, CellTiter-Glo luminescence, 18 h; series mostly up to 69.4 µM; activity, negative = cytotoxicity: at the top concentration;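 note: HEK293 cells carrying ER-alpha-UAS-bla reporter stimulated with 17beta-estradiol; nearly all actives have a fitted effect of over 45% in size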
% is set by controls: 0 for no effect and ±100 for the full control effect.

Going from `CCN(CC)CCOC(=O)C(c1ccccc1)C1CCCCC1` (stereo not drawn) to `CCCOC(C(=O)OC1CCN(C)CC1)(c1ccccc1)c1ccccc1`, the “activity, negative = cytotoxicity” value falls from 23.1% to -15.5%.

Going from `O=C(O)C(S)C(S)C(=O)O` (stereo not drawn) to `O=C(OCCCCCCOC(=O)c1ccccc1)c1ccccc1`, the “activity, negative = cytotoxicity” value rises from 12.1% to 23.5%.

Going from `COc1cc(Cl)ccc1Oc1ccc(Cl)cc1Cl` to `COc1ccc(C(=O)Nc2nc3ccccc3c(NCc3ccccc3)c2C#N)cc1`, the “activity, negative = cytotoxicity” value falls from 30% to 11%.

Compared with `COC(C)(C)CCO`, `C/C=C/C=C/CO` is lower in “activity, negative = cytotoxicity” value: 10% for the first, -9.99% for the second.

Compared with `CCCCCCCCCCCCCCCCOS(=O)(=O)O`, `C=CC(=O)OCCOc1ccccc1` is higher in “activity, negative = cytotoxicity” value: 11% for the first, 14.3% for the second.

In the case of `Nc1ncn([C@H]2C[C@H](O)[C@@H](CO)O2)c(=O)n1`, the “activity, negative = cytotoxicity” value is reported as 4.58%.

For `CCCCO`, the Potency was “inactive”.

Going from `C=C(C)C(=O)OCCO` to `O=[N+]([O-])c1cccc(S(=O)(=O)O)c1`, the “activity, negative = cytotoxicity” value falls from 18.9% [at 79.1 µM] to -16.7% [at 79.1 µM].

With `CN1CCN(C(c2ccccc2)c2ccccc2)CC1` the “activity, negative = cytotoxicity” value was 12% [at 32.6 µM].

molecular target: Estrogen receptor (Homo sapiens) (UniProt P03372); experiment: qHTS assay to identify small molecule agonists of the estrogen receptor alpha (ER-alpha) signaling pathway (AID 743075); conditions: HEK293 ER-alpha-UAS-bla, beta-lactamase FRET ratio, 18 h; series mostly up to 70.1 µM; activation: at the top concentration;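 note: HEK293 GripTite cells with ER-alpha and UAS-driven beta-lactamase reporter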
Sequence (P03372 whole entry, looked up): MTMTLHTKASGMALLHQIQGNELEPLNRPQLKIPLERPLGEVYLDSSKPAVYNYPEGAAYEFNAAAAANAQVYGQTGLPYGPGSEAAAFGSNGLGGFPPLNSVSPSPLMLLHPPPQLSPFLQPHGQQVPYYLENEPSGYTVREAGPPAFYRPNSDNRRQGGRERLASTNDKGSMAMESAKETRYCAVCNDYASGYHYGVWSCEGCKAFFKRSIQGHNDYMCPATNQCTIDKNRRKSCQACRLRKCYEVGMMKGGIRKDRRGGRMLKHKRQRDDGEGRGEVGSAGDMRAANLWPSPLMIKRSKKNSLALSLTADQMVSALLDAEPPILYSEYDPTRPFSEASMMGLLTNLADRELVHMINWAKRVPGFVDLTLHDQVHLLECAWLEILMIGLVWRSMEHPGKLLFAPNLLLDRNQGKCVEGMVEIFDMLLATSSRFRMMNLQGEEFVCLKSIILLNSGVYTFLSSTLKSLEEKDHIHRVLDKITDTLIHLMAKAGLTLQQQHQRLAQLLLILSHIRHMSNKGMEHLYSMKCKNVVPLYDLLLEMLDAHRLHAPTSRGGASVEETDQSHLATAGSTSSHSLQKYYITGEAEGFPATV

First: O=C1OC(CN2CCOCC2)CN1/N=C/c1ccc([N+](=O)[O-])o1 (stereo not drawn)
Second: CN1CCN(C(c2ccccc2)c2ccccc2)CC1
The “activation” value of the first is lower: -0.967% [at 32.9 µM] for the first, 0.143% [at 32.9 µM] for the second.

Compared with `C=CC(=O)OCCOCCOC(=O)C=C`, `C=C(C)C(=O)OCCO` is higher in “activation” value: -4.48% [at 79.1 µM] for the first, -2% [at 79.1 µM] for the second.

For `CCCCC(CC)COC(=O)COc1ccc(Cl)cc1Cl` (stereo not drawn), the “activation” value was -1.37% [at 79.1 µM].

In the case of `CN(Cc1ccc(C(C)(C)C)cc1)Cc1cccc2ccccc12`, the Potency is reported as “inactive”.
For `CNC(=O)CN(CCN(CCN(CC(=O)[O-])CC(=O)NC)CC(=O)[O-])CC(=O)[O-].O.[Gd+3]`, the Potency was “inactive”.
In the case of `OCc1cc(C(O)CNCCCCCCOCCCCc2ccccc2)ccc1O` (stereo not drawn), the Potency is reported as “inactive”.
In the case of `N=c1ccn2c(n1)O[C@H]1[C@H](O)[C@@H](CO)O[C@H]12`, the Potency is reported as “inactive”.

Going from `c1ccc(CNCCNCc2ccccc2)cc1` to `O=C(OCCCCCCOC(=O)c1ccccc1)c1ccccc1`, the “activation” value falls from -2.39% to -3.83%.

Compared with `C[C@@H]1C[C@H]2O[C@@]3(O[C@@H]2C(C)(C)O)[C@H](O)[C@@]2(C)[C@@H]4CC[C@H]5C(C)(C)[C@@H](O[C@@H]6OC[C@@H](O)[C@H](O)[C@H]6O)CC[C@@]56C[C@@]46CC[C@]2(C)[C@@H]13`, `COc1ccc(S(=O)(=O)N2C(=O)[C@@](c3ccccc3OC)(N3C[C@H](O)C[C@H]3C(=O)N(C)C)c3cc(Cl)ccc32)c(OC)c1` is higher in “activation” value: -1.51% for the first, -0.616% for the second.

Going from `CC1=CC[C@H](C(C)C)C=C1` to `CC(C)CC(=O)C1C(=O)c2ccccc2C1=O`, the “activation” value falls from 1.87% to 1.05%.

Compared with `CCCCCCCCCCCc1ccccc1`, `CCCCCCCCCCCCCCCCOS(=O)(=O)O` is higher in “activation” value: -0.872% for the first, 2.38% for the second.

Going from `CCN(CC)CCOC(=O)C(c1ccccc1)C1CCCCC1` (stereo not drawn) to `CCCOC(C(=O)OC1CCN(C)CC1)(c1ccccc1)c1ccccc1`, the “activation” value rises from 2.28% to 2.29%.

Going from `COc1cc(Cl)ccc1Oc1ccc(Cl)cc1Cl` to `CCCCc1nc2cccnc2n1Cc1ccc(-c2ccccc2-c2nnn[nH]2)cc1`, the “activation” value rises from 0.681% to 4.34%.

First: NCC(=O)O
Second: COc1ccc(C(=O)Nc2nc3ccccc3c(NCc3ccccc3)c2C#N)cc1
The “activation” value of the first is lower: -3.68% for the first, 1.75% for the second.
